Among the data in ChEMBL document CHEMBL1201862, “PubChem BioAssay data set” (2004) are Potency values, retold here.

Each structure is given as a SMILES string. Only a part of the results of these assays is listed, not drawn at random.

This test deals with Pyruvate kinase PKM (Homo sapiens) (UniProt P14618). Put plainly: Confirmation Concentration-Response Assay for Activators of Human Muscle isoform 2 Pyruvate Kinase: for Probe SAR. Type of test: functional.
Chain of Pyruvate kinase PKM (Homo sapiens) (P14618 2-531 limits assumed): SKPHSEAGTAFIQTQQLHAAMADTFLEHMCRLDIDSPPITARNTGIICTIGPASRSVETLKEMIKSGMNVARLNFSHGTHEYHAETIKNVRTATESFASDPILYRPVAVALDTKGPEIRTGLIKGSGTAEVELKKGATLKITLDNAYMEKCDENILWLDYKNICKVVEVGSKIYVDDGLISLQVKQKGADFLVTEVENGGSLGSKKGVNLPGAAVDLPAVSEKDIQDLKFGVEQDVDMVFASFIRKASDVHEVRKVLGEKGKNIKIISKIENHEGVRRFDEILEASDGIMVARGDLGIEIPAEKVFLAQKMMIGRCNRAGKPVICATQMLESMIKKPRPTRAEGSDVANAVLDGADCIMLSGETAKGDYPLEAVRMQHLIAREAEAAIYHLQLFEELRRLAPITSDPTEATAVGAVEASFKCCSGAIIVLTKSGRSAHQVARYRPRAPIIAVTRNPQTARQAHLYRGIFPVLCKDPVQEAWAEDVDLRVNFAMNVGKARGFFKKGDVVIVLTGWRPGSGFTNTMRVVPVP

As for `C[N+](C)(C)c1cccc(S(=O)(=O)N2CCCN(S(=O)(=O)c3ccc4c(c3)OCCO4)CC2)c1`, the Potency was 16.3 µM (active).
